High-throughput results from PubChem.
CHT PAM = human CHT allosteric activation. Q9GZV3. CHT-expressing cells, membrane potential dye, choline EC20; active compounds read high; LV-AA mutant CHT in HEK293 cells. B-score at 10 µM. 310,000 compounds, 0.49% hits. AID 488977;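 active = initial fluorescence not abnormally high and integrated response B-score, plate-corrected, over 3 SD above library mean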
Target sequence (Q9GZV3 whole entry, looked up): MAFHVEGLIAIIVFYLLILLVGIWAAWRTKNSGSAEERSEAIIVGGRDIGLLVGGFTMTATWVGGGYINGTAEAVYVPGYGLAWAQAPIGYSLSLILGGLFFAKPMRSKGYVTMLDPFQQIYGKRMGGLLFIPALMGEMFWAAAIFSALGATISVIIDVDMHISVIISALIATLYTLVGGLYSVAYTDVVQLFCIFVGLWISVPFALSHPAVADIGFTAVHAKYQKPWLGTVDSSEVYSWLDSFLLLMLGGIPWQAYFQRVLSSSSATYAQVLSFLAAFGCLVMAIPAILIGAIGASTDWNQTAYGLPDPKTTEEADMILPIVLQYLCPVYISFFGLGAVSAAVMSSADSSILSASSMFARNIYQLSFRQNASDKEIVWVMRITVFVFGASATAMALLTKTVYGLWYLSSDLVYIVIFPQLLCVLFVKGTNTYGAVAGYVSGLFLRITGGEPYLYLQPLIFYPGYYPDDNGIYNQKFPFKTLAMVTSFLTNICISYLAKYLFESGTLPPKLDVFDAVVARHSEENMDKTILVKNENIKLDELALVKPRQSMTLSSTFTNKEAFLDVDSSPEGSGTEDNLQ
Bfl-1 A1 inh = inhibitors of the anti-apoptotic protein A1, read as caspase activation; MEF A1-2A-BIM cells, Caspase-Glo 3/7 luminescence, 3 h; percent of clofoctol response, vehicle zero; caspase activation, % (no concentration beside the values); 330,000 compounds, 0.066% hits; AID 2462;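 active = over half of replicate activation scores above 10%, or exactly half above 10 with the replicate mean above 10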
CHT block = human CHT choline transport inhibition; B-score at 10 µM; CHT-expressing cells, membrane potential dye, choline response; active compounds read low; 310,000 compounds, 0.86% hits;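 active = B-score over 3 SD under the library average, and starting fluorescence ratio not unusually high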;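 also: choline stimulus applied at its EC90 after an EC20 pre-addition; B-score computed on integrated fluorescence ratio after choline addition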
SUMO Mot1 rescue = inhibitors of SUMOylation pathway: yeast Mot1-301 growth rescue | S. cerevisiae Mot1-301 growth rescue, ATP luminescence, 38.5C; percent above DMSO median, 100 means doubled | growth rescue, % at 18.8 µM | 320,000 compounds, 1% hits;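 active = every valid replicate shows activation above 250% relative to neutral control wells; inactive = the rest, any valid replicate at or below 250%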;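 also: OY570 slx delta 5 strain wells were the positive control but not used for scaling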
NALP1 yeast inh = blocks the NALP1 inflammasome reconstituted in yeast; S. cerevisiae NALP1/ASC/caspase-1 growth, X-gal OD620, 72 h; inhibition, % at 10 µM; 280,000 compounds, 0.61% hits; AID 2071; in the data active = inhibition mostly above about 24%, no sharp cut-off; inactive = mostly below about 32%
NALP3 yeast inh = blocks the NALP3 inflammasome reconstituted in yeast; Yeast reconstituted NLRP3/ASC/caspase-1, beta-gal luminescence, 24 h; inhibition, % at 10 µM; 330,000 compounds, 0.39% hits; AID 2825;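 active = inhibition of 50% or more; inactive = inhibition below 50%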;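 also: plate controls were induced DMSO wells for no effect and uninduced yeast grown without galactose for full effect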
NALP3 confirm = NALP3 inhibition confirmation in yeast. shares compounds with NALP3 yeast inh. yeast expressing human NALP3, luminescence. inhibition, % at 10 µM. 1,300 compounds, 81% hits. AID 435006; in the data active = inhibition above about 48%
Casp1 ASC ctr = caspase-1-ASC yeast counter-screen hit; shares compounds with NALP3 yeast inh; yeast expressing Caspase-1-ASC, luminescence counter screen; inhibition, % at 10 µM; 1,000 compounds, 66% hits
NALP3 yeast rt = confirmation retest of NALP3 inhibitors in yeast. shares compounds with NALP3 yeast inh. yeast expressing human NALP3, luminescence read-out. inhibition, % at 10 µM. 1,000 compounds, 53% hits
The depositor's hits bear a star; i = inactive; x = not tested or not shown. This is a sample that favours compounds with a hit; in the whole collection about 3% have one here. Rule as the data show it, unless noted: active = inhibition above about 50%; inactive = the rest.

SMILES	CHT PAM	Bfl-1 A1 inh	CHT block	SUMO Mot1 rescue	NALP1 yeast inh	NALP3 yeast inh	NALP3 confirm	Casp1 ASC ctr	NALP3 yeast rt
CCCC(=O)Nc1ccc(Cc2ccc(NC(=O)CCC)c(C(=O)O)c2)cc1C(=O)O	i	0	i	-7	13	5	x	x	x
Cc1ccc(-c2nnc(SCC(=O)N3CC(C)CC(C)C3)o2)cc1C (configuration not stated)	i	0	i	-14	14	37	x	x	x
C[C@]12CC[C@H](O)CC1=CCC1C2CC[C@@]2(C)C1CCC21OCCO1 (some centres not stated)	x	0	x	9	x	57*	63*	x	x
O=C(c1cccc([N+](=O)[O-])c1)N1CCN(c2cccc(Cl)c2)CC1	i	0	i	-5	9	-30	x	x	x
C=C(CC[C@@H](O)C(C)(C)O)[C@H]1CC[C@]2(C)[C@@H]1CCC1[C@@]3(C)CC[C@H](O)C(C)(C)C3CC[C@]12C (some centres not stated)	x	2	x	124	x	58*	50	46	33
O=C(Nc1ccc(Cl)cc1)c1cccs1	i	-2	i	193	x	60*	77*	55*	65*
COc1cccc(NC(=O)c2cnc(SC)nc2)c1	i	-1	i	13	11	69*	72*	68*	58*
COc1cccc(NC(=O)CN(C)C(=O)c2ccc(OCC3CCCO3)cc2)c1 (configuration not stated)	x	x	x	x	x	18	x	x	x
O=C(NCCNCCO)c1c(O)c2cccc3c2n(c1=O)CCC3	i	-1	i	66	14	53*	63*	36	34
O=S(=O)(c1cnc(Cl)c(Br)c1)N1CCCCCC1	i	-1	i	32	28	53*	55*	35	25
Cc1cccc(C(=O)CC(=O)c2cc(Cl)ccc2O)c1	i	-1	i	213	22	-1	x	x	x
NS(=O)(=O)c1ccc(CCNC(=S)NC(=O)c2ccccc2Br)cc1	x	0	x	0	x	-6	x	x	x
COc1ccc(C(C)=O)cc1COC(=O)C1CCN(C(=O)c2ccc(Cl)cc2)CC1	x	0	x	20	x	6	x	x	x
O=C(Nc1ccc(N2CCOCC2)cc1N1CCOCC1)c1cccc([N+](=O)[O-])c1	i	2	i	-2	13	12	x	x	x
CC(=O)OCC1OC(OC2C[C@]3(C)C(CC(O)C4C([C@](C)(CCC=C(C)C)OC5OC(CO)C(O)C(O)C5O)CC[C@]43C)[C@@]3(C)CCC(O)C(C)(C)C23)C(O[C@@H]2OC(C)C(O)C(O)C2O)C(O)C1O (some centres not stated)	x	-2	x	-1	x	13	x	x	x
C=CC[C@H](CC(=O)NCCO)C(=O)NCCOC(=O)[C@@H](CC=C)Cc1ccc(F)cc1	x	0	x	-16	x	11	x	x	x
O=c1c(O)c(-c2cccs2)oc2ccccc12	i	0	i	-8	50	67*	87*	79*	73*
CCN(CC)C(=O)Cn1cc(S(=O)(=O)CC(=O)NCc2ccccc2)c2ccccc21	i	-1	i	-12	-4	19	x	x	x
Cc1nc2ccccc2nc1N1CCOCC1	i	0	i	-2	-2	16	x	x	x
COc1ccc(-c2nc3ccccc3[nH]2)cc1	i	-8	i	-42	10	55*	62*	57*	66*
COc1ccc2nc(SCC(=O)NC3CCCC3)c(C)cc2c1	i	1	i	18	14	58*	71*	53*	49
O=C1NC2(CCCCCC2)C(=O)N1Cc1ccccc1Cl	i	1	i	10	3	12	x	x	x
O=C(COC(=O)CN1C(=O)C2CCCCC2C1=O)Nc1cc(F)ccc1F (configuration not stated)	x	x	x	x	x	0	x	x	x
CCCNC(=O)c1cc2cc([N+](=O)[O-])ccc2s1	i	-1	i	15	14	52*	41	44	38
CCOC(=O)c1cccc(NC(=O)C2CCCN(S(=O)(=O)c3c(C)nn(C)c3C)C2)c1 (configuration not stated)	i	0	i	-16	-7	-4	x	x	x
SMILES	CHT PAM	Bfl-1 A1 inh	CHT block	SUMO Mot1 rescue	NALP1 yeast inh	NALP3 yeast inh	NALP3 confirm	Casp1 ASC ctr	NALP3 yeast rt
CCOc1ccc(NC(=O)CNC(=O)c2cccs2)cc1	i	0	i	4	6	-15	x	x	x
O=C(Nc1cccc(Br)c1)c1cc2ccccc2o1	i	-6	i	-2	8	64*	62*	48	60*
Cc1[nH]c2ccccc2c1C(=O)/C=C/c1ccccc1Cl	i	-2	i	-11	7	61*	22	x	x
CCCCCc1nnc(NC(=O)c2cccc(S(=O)(=O)N3CCOCC3)c2)s1	x	x	x	x	x	11	x	x	x
COc1cc(C(=O)NNC(=O)c2n[nH]c3ccccc23)cc(OC)c1OC	x	1	x	14	x	18	x	x	x
O=C(c1nnsc1S(=O)(=O)c1ccc(Cl)cc1)N1CCOCC1	x	x	x	x	5	57*	52*	54*	50*
CCn1c(=O)cc(OCC(=O)NCCCN2CC(C)CC(C)C2)c2ccccc21 (configuration not stated)	i	0	i	-5	4	12	x	x	x
COc1ccccc1-c1nnc2sc(-c3cc4ccccc4o3)nn12	i	1	i	-11	7	59*	70*	x	x
Cc1cccc(Nc2nc(OCC#N)nc(N(C)C)n2)c1	i	-1	i	-8	10	19	x	x	x
Cc1ccccc1C(=O)Nc1nnc(-c2ccco2)s1	i	0	i	174	22	62*	49*	48	38
C#CCOCCOCCOCCNc1nc(N2CCN(C(=O)C([C@@H](C)CC)n3cc(C(N)CC(C)C)nn3)CC2)nc(N2CCN(C(=O)[C@H](CCCCN)n3cc(C(N)COC(=O)C(F)(F)F)nn3)CC2)n1 (some centres not stated)	i	0	i	-13	x	8	x	x	x
COCc1cc(N2CCOCC2)nc(SCc2ccc(Cl)cc2)n1	i	0	i	-14	18	58*	47*	68*	43
Nc1ccc(CCNc2ncnc3c2ncn3[C@@H]2O[C@H](CO)[C@@H](O)[C@H]2O)cc1	i	0	i	-15	x	1	x	x	x
CCCN1CCC(=O)N([C@H](COc2ccccc2)Cc2ccccc2)CC1	i	0	i	-10	12	9	x	x	x
N#CCCN(C(=O)COC(=O)c1cccc(S(=O)(=O)Nc2ccc([N+](=O)[O-])cc2)c1)c1ccccc1	i	0	i	444	30	15	x	x	x
O=C(CSc1ccccc1)NCc1ccccc1	i	0	i	19	15	18	x	x	x
